PubChem BioAssay

Each compound was assayed against Carbonic anhydrase 2 (Homo sapiens) (UniProt P00918) (assay: compounds binding carbonic anhydrase 2 – biochemical, small-molecule microarray, Alexa647-labelled CAII, profiling panel (AID 1122)). Conditions: CAII-A647 binding fluorescence, higher = more signal.
Compound `CC(C)N1CC=CC23O[C@@H]4C=CCOC(=O)[C@@H]4[C@H]2C(=O)N(CCCCCO)[C@@H]3C1=O` (stereo partly drawn) has a composite z-score of 0.733. With `[N-]=[N+]=Nc1ccccc1C[C@@]1(C(=O)N2CCCCC2)N=C(c2ccc(OCCCO)cc2)O[C@@H]1c1ccccc1` the composite z-score was 0.398. `OCC1C=C(/C=C/c2ccccc2)CN1Cc1ccccc1Br` (stereo not drawn) was tested, and the composite z-score was 0.287. `C=CC[C@@]1(C(=O)N2CCCCC2)N=C(c2ccc(OCCCO)cc2)O[C@@H]1c1ccccc1N=[N+]=[N-]` showed a composite z-score of 0.443. Work on `CO[C@H]1O[C@H](CO)[C@@H](OC(=O)Nc2ccc(Oc3ccccc3)cc2)[C@H](OC(=O)Nc2ccc3c(c2)OCO3)[C@@H]1OC(=O)Nc1ccc2c(c1)OCO2` yielded a composite z-score of 0.333. Work on `COCCOC(=O)N1C(=O)[C@@]2(c3ccccc31)[C@H](C(=O)N1CCc3cc(OC)c(OC)cc3C1)[C@H]1C(=O)O[C@H](c3ccccc3)[C@H](c3ccccc3)N1[C@@H]2c1ccc(O)cc1` yielded a composite z-score of 0.424. Work on `CCCCC(=C=CC[C@@H](O)c1cccc(OCCO)c1)C[C@@H](O)c1ccccn1` yielded a composite z-score of 0.7. For `CCOC(=O)C[C@H]1[C@H](OC(=O)c2cc3ccccc3oc2=O)[C@@H](NC(=O)CC(C)C)c2cc(OCCCO)ccc2N1C(=O)c1ccccc1`, the composite z-score was 0.308. `CC(C)(C)OC(=O)CC[C@@]1(C(=O)N2CCCCC2)N=C(c2ccc(OCCCO)cc2)O[C@@H]1c1ccccc1` gave a composite z-score of 0.781. Work on `Cc1ccc(S(=O)(=O)N2C[C@@H](C(=O)O)[C@H](Sc3ccccc3)C[C@H]2c2ccccc2)cc1` yielded a composite z-score of 0.732. Work on `O=C1[C@H]2C=C(Br)[C@H](C[C@@H]2OCCCCCCO)[C@@]12CO2` yielded a composite z-score of -0.382. Compound `COc1ccc(C(=O)Nc2cccc(CN3C(=O)[C@]4(O[C@H](CCn5cc(CCO)nn5)[C@@H]([Si](C)(C)c5ccc(OC)cc5)[C@@H]4C)c4ccccc43)c2)cc1` has a composite z-score of 0.43. For `C=C[C@H](C)[C@@H](OC(=O)Nc1ccc(SC)cc1)c1ccc(O)c2ccccc12`, the composite z-score was 0.609. `COCCOC(=O)N1C(=O)[C@@]2(c3cc(C#CC4(O)CCCCCC4)ccc31)[C@H](C(=O)Nc1nc3ccccc3s1)[C@H]1C(=O)O[C@H](c3ccccc3)[C@H](c3ccccc3)N1[C@@H]2c1ccccc1OCCO` was tested, and the composite z-score was 0.598. `C=CCC(OC(C)=O)[C@@H]1[C@@H](N(Cc2ccc(-c3ccccc3)cc2)C(=O)Cc2ccc(F)cc2)c2cc(OCCCO)ccc2N1C(=O)c1ccc2ccccc2c1` (stereo partly drawn) showed a composite z-score of 0.0176. `CN(C)CCCC[C@@H]1NC(=O)[C@H]2C[C@@H](C(=O)NCCCCCN)[C@@H](c3cccc(OCCO)c3)N2C1=O` showed a composite z-score of 0.746. Compound `C=CC[C@]1(C(=O)NCc2ccccc2)N=C(c2ccc(OCCCO)cc2)O[C@H]1c1ccccc1CN=[N+]=[N-]` has a composite z-score of 0.563. `O=C(CS)NCCCCCNC(=O)[C@@H]1C[C@@H]2C(=O)NCC(=O)N2[C@@H]1c1ccc(O)cc1` was tested, and the composite z-score was 0.552. With `C=CCC(OC(C)=O)[C@@H]1[C@@H](N(Cc2ccc(-c3cccc(C(F)(F)F)c3)o2)C(=O)c2cccc3ccccc23)c2cc(OCCCO)ccc2N1C(=O)Cc1ccc2ccccc2c1` (stereo partly drawn) the composite z-score was 0.0886. With `C=CCC(OC(C)=O)[C@@H]1[C@@H](N(Cc2ccc(-c3cccc(C(F)(F)F)c3)o2)C(=O)Cc2ccc(OC)cc2)c2cc(OCCCO)ccc2N1C(=O)c1ccc2ccccc2c1` (stereo partly drawn) the composite z-score was 0.228. `CC(C)CN1C(=O)[C@@]2(c3ccc([N+](=O)[O-])cc3)CC(=O)N(C3CCCCC3)[C@@H]2c2ccc(CO)cc21` gave a composite z-score of 0.77. Work on `O=C1C2C=CC(C(O)C=Cc3ccc([N+](=O)[O-])cc3)N(n3cnnc3)C2C(=O)N1Cc1ccccc1` (stereo not drawn) yielded a composite z-score of 0.66. `O=C1O[C@H](c2ccccc2)[C@H](c2ccccc2)N2[C@H]1[C@@H](C(=O)NC[C@H](O)c1ccccc1)[C@]1(C(=O)Nc3ccc(C#CC4=CCCCC4)cc31)[C@H]2c1ccccc1OCCO` showed a composite z-score of 0.343. `O=C1NC(=O)C2C1C=CC(C(O)c1ccc(I)cc1)N2Nc1ccc(Cl)cc1Cl` (stereo not drawn) showed a composite z-score of 0.404. `CC(C)CCC[C@@H](C)[C@H]1CC[C@@]2(C)C3=C(CC[C@]12C)[C@@]1(C)CC[C@H](OC(=O)c2ccc(C(F)(F)F)nc2)C(C)(C)C1CC3` (stereo partly drawn) gave a composite z-score of -0.0684. With `CC(C)(C)OC(=O)CC[C@]1(C(=O)NCCN2CCOCC2)COC(c2ccc(OCCCO)cc2)=N1` the composite z-score was 0.719. `CN1C(=O)C2C=CC(C(O)c3ccccc3)N(N3CCCCC3)C2C1=O` (stereo not drawn) showed a composite z-score of 0.846. `CC[C@@H]1C=C(C(=O)O)[C@H](c2cccc3ccccc23)N1S(=O)(=O)c1ccc(C)cc1` gave a composite z-score of 0.664.
